PubChem BioAssay (EPA / NIEHS)
“And” between values parts separate entries of the source, which are not always exact repeats. Identical values can stand only once. Inconclusive results are not listed. More than one record can exist for a structure, and the calls need not agree. The source made the active and inactive calls. How the source made its calls, unless noted: active means hit-call score of the fitted dose curve at least 0.9, where 1 is the maximum; inactive means score below 0.9.

Tests used:
[1] = read-out: Vascular cell adhesion molecule 1 (VCAM1), VCAM1 (gene 7412); experiment: BSK_LPS_VCAM1: BioMAP Diversity Plus: LPS Assay for Vascular cell adhesion molecule 1 (VCAM1) Biomarker Activity (AID 2283086); conditions: primary human HUVEC with PBMC; actives raise or lower the signal
In short: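 ELISA read-out of VCAM-1 at 24 h post-dosing in an LPS-driven HUVEC/PBMC primary human co-culture; gain or loss of signal fitted bidirectionally against DMSO baseline. Cytotoxicity tracked in parallel cultures by SRB total-protein staining.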

CD38, CD38 (gene 952) = experiment: BSK_SAg_CD38: BioMAP Diversity Plus: SAg Assay for CD38 Biomarker Activity (AID 2283087); conditions: primary human HUVEC with PBMC; actives raise or lower the signal
In short: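 Measures CD38 on a human endothelial/PBMC co-culture driven by SEB and TSST-1, 24 h after compound exposure, using ELISA with fluorescence detection; DMSO defines baseline for bidirectional curve fitting.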

CD40, CD40 (gene 958) = experiment: BSK_SAg_CD40: BioMAP Diversity Plus: SAg Assay for CD40 Biomarker Activity (AID 2283088); conditions: primary human HUVEC with PBMC; actives raise or lower the signal
In short: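 Endpoint derived by fitting increases or decreases versus DMSO controls. CD40 is detected by fluorescence ELISA in a human vascular co-culture of endothelium and PBMC at 24 h.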

CD69, CD69 (gene 969) = experiment: BSK_SAg_CD69: BioMAP Diversity Plus: SAg Assay for CD69 Biomarker Activity (AID 2283089); conditions: primary human HUVEC with PBMC; actives raise or lower the signal;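 on AC50: cell surface CD69 protein quantified by ELISA with fluorescence detection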
In short: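 Primary human vascular co-culture (umbilical vein endothelium with peripheral blood mononuclear cells) exposed to test chemical for 24 h. CD69 levels quantified by fluorescence ELISA; DMSO served as negative control for bidirectional fitting.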

[2] = read-out: Monocyte Chemoattractant Protein-1 (MCP1), CCL2 (gene 6347); experiment: BSK_SAg_MCP1: BioMAP Diversity Plus: SAg Assay for Monocyte Chemoattractant Protein-1 (MCP1) Biomarker Activity (AID 2283090); conditions: primary human HUVEC with PBMC; actives raise or lower the signal
In short: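 Values derive from bidirectional fitting of ELISA-measured MCP1 against DMSO controls. Readings were taken 24 h after dosing human vascular endothelial cells co-cultured with peripheral blood mononuclear cells under superantigen stimulation.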

[3] = read-out: E-selectin (Homo sapiens) (UniProt P16581); experiment: BSK_SAg_Eselectin: BioMAP Diversity Plus: SAg Assay for Eselectin Biomarker Activity (AID 2283091); conditions: primary human HUVEC with PBMC; actives raise or lower the signal
In short: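 Endpoint values derive from bidirectional fitting relative to DMSO, using ELISA-measured E-selectin in a human vascular co-culture (umbilical vein endothelium plus PBMC) sampled 24 h after dosing.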

[4] = read-out: Monokine induced gamma interferon (MIG), CXCL9 (gene 4283); experiment: BSK_SAg_MIG: BioMAP Diversity Plus: SAg Assay for Monokine induced gamma interferon (MIG) Biomarker Activity (AID 2283092); conditions: primary human HUVEC with PBMC; actives raise or lower the signal
In short: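 Endothelial cells and PBMC were co-cultured, exposed to test chemicals, and sampled 24 h later. MIG was measured by ELISA, and responses were fitted in both directions relative to DMSO.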

[5] = BSK_SAg_PBMCCytotoxicity: PBMC Cytotoxicity Assessment in the BioMAP Diversity Plus: SAg Assay (AID 2283093); conditions: primary human HUVEC with PBMC;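 further: fitted both ways against DMSO so a hit may be loss or gain of signal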;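 on AC50: PBMC superantigen activated with SEB plus TSST-1 one hour after compound addition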
In short: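 PBMC viability by Alamar Blue reduction, fluorescence read at 546/580 nm after 6 h dye exposure. Cells were dosed 1 h before SEB plus TSST-1 activation (20 ng/mL final each), then held 90 h; endothelial/PBMC human co-culture.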

[6] = read-out: Interleukin-8 (IL8), CXCL8 (gene 3576); experiment: BSK_SAg_IL8: BioMAP Diversity Plus: SAg Assay for Interleukin-8 (IL8) Biomarker Activity (AID 2283094); conditions: primary human HUVEC with PBMC; actives raise or lower the signal
In short: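 HUVEC/PBMC co-culture, 24 h post-dose; IL-8 by ELISA. Gain or loss of signal fitted bidirectionally vs DMSO baseline.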

[7] = BSK_SAg_Proliferation: Cell Proliferation Assessment in the BioMAP Diversity Plus: SAg Assay (AID 2283095); conditions: primary human HUVEC with PBMC;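 further: relative cell number as total protein by SRB absorbance in sub-confluent culture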
In short: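 HUVEC/PBMC co-culture, 96-well. TCA-fixed (10%), 0.1% SRB stain, A560 at 96 h. Protein content used as viability readout; bidirectional fitting vs DMSO control.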

[8] = BSK_SAg_SRB: Viability Assessment in the BioMAP Diversity Plus: SAg Assay (AID 2283096); conditions: primary human HUVEC with PBMC;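 further: cells read one day after compound addition; hits may be either gain or loss of signal compared with DMSO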
In short: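 Compounds were added to a human vascular co-culture of umbilical vein endothelium and PBMC. After 24 h, parallel cultures were fixed with 10% TCA, stained with 0.1% sulforhodamine B and read at 560 nm. Gain or loss of signal was fitted relative to DMSO.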

[9] = target: human CYP1A1, CYP1A1 (gene 1543) (UniProt P04798); experiment: NVS_ADME_hCYP1A1: NovaScreen (NVS) CYP450-related Enzyme Activity (ADME) Assay for human CYP1A1 (AID 2283100; active means hit-call score of the fitted dose curve at least 0.9, where 1 is the maximum)
In short: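 Inhibition of recombinant CYP1A1 turnover was assessed fluorometrically in a biochemical format 1 h after compound exposure. Testing began at 10 uM in duplicate and progressed to concentration series reaching 20 uM, with on-plate positive and negative controls.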

[10] = target: human CYP2D6, CYP2D6 (gene 1565) (UniProt P10635); experiment: NVS_ADME_hCYP2D6: NovaScreen (NVS) CYP450-related Enzyme Activity (ADME) Assay for human CYP2D6 (AID 2283107; active means hit-call score of the fitted dose curve at least 0.9, where 1 is the maximum)
In short: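 Biochemical fluorescence assay, insect-cell-derived enzyme. Read at 1 h; inhibition taken from loss of signal against acetonitrile. Screened at 10 uM in duplicate, with concentration series for actives.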

[11] = target: human CYP2C9, CYP2C9 (gene 1559) (UniProt P11712); experiment: NVS_ADME_hCYP2C9: NovaScreen (NVS) CYP450-related Enzyme Activity (ADME) Assay for human CYP2C9 (AID 2283108; active means hit-call score of the fitted dose curve at least 0.9, where 1 is the maximum)
In short: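 Recombinant human CYP2C9 expressed in SF9 cells, fluorogenic substrate, fluorescence read 0.75 h after dosing. Chemicals first run in duplicate at 10 uM, with actives followed in concentration series; loss of signal versus acetonitrile baseline.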

[12] = target: Cytochrome P450 3A4 (Homo sapiens) (UniProt P08684); experiment: NVS_ADME_hCYP3A4: NovaScreen (NVS) CYP450-related Enzyme Activity (ADME) Assay for human CYP3A4 (AID 2283110; active means hit-call score of the fitted dose curve at least 0.9, where 1 is the maximum)
In short: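 Recombinant CYP3A4 from insect cells, fluorescence enzyme read-out, 0.33 h after chemical addition. Acetonitrile = negative control/baseline. Primary HTS: 10 uM in duplicate; actives re-tested in concentration series.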

[13] = target: Cytochrome P450 2C19 (Homo sapiens) (UniProt P33261); experiment: NVS_ADME_hCYP2C19: NovaScreen (NVS) CYP450-related Enzyme Activity (ADME) Assay for human CYP2C19 (AID 2283113; active means hit-call score of the fitted dose curve at least 0.9, where 1 is the maximum;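 further: potency for inhibition seen as loss of fluorescent signal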)
In short: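 Biochemical CYP2C19 inhibition screen: insect-cell recombinant protein plus fluorescent substrate, 1 h, fluorescence intensity. Acetonitrile defined baseline activity. Single 10 uM concentration in duplicate, with concentration-response follow-up for actives.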

[14] = target: human Acetylcholinesterase (AChE), ACHE (gene 43) (UniProt P22303); experiment: NVS_ENZ_hAChE: NovaScreen (NVS) Enzymatic Assay for human Acetylcholinesterase (AChE) (AID 2283129; active means hit-call score of the fitted dose curve at least 0.9, where 1 is the maximum)
In short: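 Actives from a duplicate single-point screen (25 uM) were followed up in concentration series. Enzyme activity read by absorbance (colorimetric) 0.33 hour after dosing, cell-free, normalized to DMSO, with loss of signal scored.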

[15] = target: human CYP4F12, CYP4F12 (gene 66002) (UniProt Q9HCS2); experiment: NVS_ADME_hCYP4F12: NovaScreen (NVS) CYP450-related Enzyme Activity (ADME) Assay for human CYP4F12 (AID 2283111; active means hit-call score of the fitted dose curve at least 0.9, where 1 is the maximum)
In short: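 Recombinant enzyme with a fluorescent substrate, signal read at 0.5 h post-dose; activity loss analysed relative to acetonitrile. Compounds first run in duplicate at 10 uM, with follow-up concentration-response testing of actives.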

Measured: AC50

Chain of human CYP2C9, CYP2C9 (gene 1559) (P11712 whole entry, looked up): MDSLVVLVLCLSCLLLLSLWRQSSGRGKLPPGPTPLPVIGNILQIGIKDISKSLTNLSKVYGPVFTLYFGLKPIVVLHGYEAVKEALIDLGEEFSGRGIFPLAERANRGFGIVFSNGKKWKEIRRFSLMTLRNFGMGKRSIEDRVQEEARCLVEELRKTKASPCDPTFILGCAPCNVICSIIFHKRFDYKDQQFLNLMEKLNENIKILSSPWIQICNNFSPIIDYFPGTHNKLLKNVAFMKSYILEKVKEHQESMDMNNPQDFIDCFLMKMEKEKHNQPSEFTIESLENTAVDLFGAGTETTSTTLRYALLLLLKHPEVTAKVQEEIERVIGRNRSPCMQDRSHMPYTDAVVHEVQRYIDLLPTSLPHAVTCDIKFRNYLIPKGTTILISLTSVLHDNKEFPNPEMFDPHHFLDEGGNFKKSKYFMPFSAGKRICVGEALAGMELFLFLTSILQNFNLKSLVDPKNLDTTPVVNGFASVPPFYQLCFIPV
Chain of E-selectin (Homo sapiens) (P16581 whole entry, looked up): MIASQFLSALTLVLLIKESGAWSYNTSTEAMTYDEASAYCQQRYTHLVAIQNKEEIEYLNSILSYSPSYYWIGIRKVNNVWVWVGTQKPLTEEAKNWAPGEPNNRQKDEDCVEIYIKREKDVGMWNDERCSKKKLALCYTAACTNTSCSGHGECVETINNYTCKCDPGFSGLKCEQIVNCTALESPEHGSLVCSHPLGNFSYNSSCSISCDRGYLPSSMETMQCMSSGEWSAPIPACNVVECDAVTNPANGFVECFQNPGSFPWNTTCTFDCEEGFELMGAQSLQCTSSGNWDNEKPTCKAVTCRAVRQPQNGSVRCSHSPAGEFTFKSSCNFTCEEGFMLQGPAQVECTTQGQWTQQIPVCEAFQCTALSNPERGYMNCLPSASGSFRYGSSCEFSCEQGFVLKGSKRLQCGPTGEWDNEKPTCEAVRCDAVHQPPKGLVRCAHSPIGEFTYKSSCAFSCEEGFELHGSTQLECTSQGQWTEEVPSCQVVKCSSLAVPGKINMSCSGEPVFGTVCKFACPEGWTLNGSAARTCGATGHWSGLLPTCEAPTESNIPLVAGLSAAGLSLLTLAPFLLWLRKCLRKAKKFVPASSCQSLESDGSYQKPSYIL
Chain of human Acetylcholinesterase (AChE), ACHE (gene 43) (P22303 whole entry, looked up): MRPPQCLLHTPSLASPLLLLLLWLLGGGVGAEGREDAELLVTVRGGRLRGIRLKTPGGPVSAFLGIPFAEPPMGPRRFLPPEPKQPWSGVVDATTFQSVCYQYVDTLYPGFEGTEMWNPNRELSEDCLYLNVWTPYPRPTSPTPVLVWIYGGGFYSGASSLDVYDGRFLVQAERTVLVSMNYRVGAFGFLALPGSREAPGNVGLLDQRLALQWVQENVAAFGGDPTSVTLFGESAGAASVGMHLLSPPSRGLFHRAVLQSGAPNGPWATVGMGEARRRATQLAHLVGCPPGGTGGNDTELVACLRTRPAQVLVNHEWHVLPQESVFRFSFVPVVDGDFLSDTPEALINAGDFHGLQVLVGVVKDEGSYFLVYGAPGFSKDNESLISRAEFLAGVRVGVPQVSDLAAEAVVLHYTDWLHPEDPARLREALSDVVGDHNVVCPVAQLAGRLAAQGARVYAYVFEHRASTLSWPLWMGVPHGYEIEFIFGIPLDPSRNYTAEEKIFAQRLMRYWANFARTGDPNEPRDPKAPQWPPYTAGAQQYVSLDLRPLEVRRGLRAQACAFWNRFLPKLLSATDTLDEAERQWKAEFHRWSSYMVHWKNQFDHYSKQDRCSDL
Chain of human CYP1A1, CYP1A1 (gene 1543) (P04798 whole entry, looked up): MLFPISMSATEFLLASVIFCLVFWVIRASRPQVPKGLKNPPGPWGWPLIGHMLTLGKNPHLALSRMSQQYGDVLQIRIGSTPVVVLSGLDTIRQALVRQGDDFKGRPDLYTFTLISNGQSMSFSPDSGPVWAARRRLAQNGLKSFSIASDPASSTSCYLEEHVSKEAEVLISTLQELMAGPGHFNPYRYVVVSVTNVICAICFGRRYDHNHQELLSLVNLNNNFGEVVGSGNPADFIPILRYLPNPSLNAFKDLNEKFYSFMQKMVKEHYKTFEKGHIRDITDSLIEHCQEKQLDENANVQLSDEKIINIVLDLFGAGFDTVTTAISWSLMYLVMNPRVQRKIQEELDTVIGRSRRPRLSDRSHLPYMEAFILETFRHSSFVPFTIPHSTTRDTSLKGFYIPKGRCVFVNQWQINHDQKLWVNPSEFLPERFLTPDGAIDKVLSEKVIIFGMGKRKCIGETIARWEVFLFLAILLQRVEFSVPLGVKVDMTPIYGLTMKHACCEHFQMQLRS
Chain of human CYP2D6, CYP2D6 (gene 1565) (P10635 whole entry, looked up): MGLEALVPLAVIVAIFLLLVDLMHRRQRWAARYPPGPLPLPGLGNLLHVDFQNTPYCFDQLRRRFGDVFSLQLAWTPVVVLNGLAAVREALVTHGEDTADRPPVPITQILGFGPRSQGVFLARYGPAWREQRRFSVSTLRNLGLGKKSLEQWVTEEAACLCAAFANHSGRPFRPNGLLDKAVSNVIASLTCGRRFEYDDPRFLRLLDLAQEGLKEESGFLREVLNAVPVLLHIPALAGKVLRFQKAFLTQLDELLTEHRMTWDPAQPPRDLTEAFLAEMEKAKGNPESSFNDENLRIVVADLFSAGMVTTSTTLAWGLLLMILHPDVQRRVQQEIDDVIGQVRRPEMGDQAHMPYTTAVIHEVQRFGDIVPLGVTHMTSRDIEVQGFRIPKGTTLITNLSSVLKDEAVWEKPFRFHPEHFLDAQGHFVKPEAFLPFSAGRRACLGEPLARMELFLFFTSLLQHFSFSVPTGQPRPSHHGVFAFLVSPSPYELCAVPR
Chain of human CYP4F12, CYP4F12 (gene 66002) (Q9HCS2 whole entry, looked up): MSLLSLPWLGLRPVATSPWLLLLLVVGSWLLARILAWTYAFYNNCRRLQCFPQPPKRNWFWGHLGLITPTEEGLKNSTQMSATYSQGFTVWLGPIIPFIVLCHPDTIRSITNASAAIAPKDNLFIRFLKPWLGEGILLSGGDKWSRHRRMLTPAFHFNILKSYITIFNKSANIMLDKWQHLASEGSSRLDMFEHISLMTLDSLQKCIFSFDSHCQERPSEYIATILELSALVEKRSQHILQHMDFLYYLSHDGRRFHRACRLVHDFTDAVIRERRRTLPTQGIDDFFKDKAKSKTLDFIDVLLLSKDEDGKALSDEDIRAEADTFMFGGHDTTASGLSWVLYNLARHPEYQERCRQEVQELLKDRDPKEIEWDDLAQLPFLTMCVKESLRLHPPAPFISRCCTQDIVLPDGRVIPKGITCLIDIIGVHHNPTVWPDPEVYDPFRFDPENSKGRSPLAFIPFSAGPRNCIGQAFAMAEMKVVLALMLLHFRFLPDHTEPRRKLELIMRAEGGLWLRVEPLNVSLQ
Chain of Cytochrome P450 3A4 (Homo sapiens) (P08684 whole entry, looked up): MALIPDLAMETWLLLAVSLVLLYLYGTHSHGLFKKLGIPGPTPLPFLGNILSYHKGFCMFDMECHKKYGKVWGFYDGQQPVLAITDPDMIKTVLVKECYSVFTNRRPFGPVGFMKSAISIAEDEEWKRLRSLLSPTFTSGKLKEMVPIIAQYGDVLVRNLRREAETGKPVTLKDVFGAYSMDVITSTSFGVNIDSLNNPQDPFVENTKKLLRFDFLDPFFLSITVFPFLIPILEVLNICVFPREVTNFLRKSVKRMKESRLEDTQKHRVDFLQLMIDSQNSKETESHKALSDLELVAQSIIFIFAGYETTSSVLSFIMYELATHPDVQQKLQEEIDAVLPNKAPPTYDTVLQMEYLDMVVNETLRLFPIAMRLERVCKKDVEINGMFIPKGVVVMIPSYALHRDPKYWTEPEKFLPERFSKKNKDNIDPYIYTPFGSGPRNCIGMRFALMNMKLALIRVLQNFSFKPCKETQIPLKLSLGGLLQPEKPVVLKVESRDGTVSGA

O=[N+]([O-])C(Br)(CO)CO
active: [1] 30.1 µM | CD38, CD38 (gene 952) 31.3 µM | CD40, CD40 (gene 958) 28.1 µM | CD69, CD69 (gene 969) 28.5 µM | [2] 31.1 µM | [3] 24.7 µM | [4] 39.1 µM | [5] 22.5 µM | [6] 27.6 µM | [7] 8.35 µM | [8] 30.6 µM | [9] 12.7 µM | [11] 3.26 µM | [13] 1.93 µM | [14] 29.5 µM
inactive: [10] | [12]

CCNS(=O)(=O)C(F)(F)C(F)(F)C(F)(F)C(F)(F)C(F)(F)C(F)(F)C(F)(F)C(F)(F)F
active: [1] 30 µM | CD38, CD38 (gene 952) 19.3 µM and 48.6 µM and 30 µM | CD40, CD40 (gene 958) 12.2 µM and 36.6 µM and 30.4 µM | CD69, CD69 (gene 969) 5.71 µM and 24.7 µM and 20.2 µM | [3] 30 µM | [4] 49.1 µM | [5] 48 µM | [6] 30 µM | [7] 19.3 µM and 45 µM and 23.6 µM | [8] 43.3 µM and 51.2 µM | [11] 0.226 µM | [13] 9.65 µM
inactive: [1] | [3] | [4] | [5] | [6] | [8]

C1=Cc2cccc3cccc1c23
inactive: [1] | CD38, CD38 (gene 952) | CD40, CD40 (gene 958) | CD69, CD69 (gene 969) | [3] | [4] | [5] | [6] | [7] | [8]

c1ccc(NNc2ccccc2)cc1
inactive: [1] | CD38, CD38 (gene 952) | CD40, CD40 (gene 958) | CD69, CD69 (gene 969) | [2] | [3] | [4] | [5] | [6] | [7] | [8]

CCC12COCN1COC2
active: [11] 3.73 µM
inactive: [1] | CD38, CD38 (gene 952) | CD40, CD40 (gene 958) | CD69, CD69 (gene 969) | [2] | [3] | [4] | [5] | [6] | [7] | [8]

CN(C)C(=O)Nc1ccc(Cl)cc1
inactive: [1] | CD38, CD38 (gene 952) | CD40, CD40 (gene 958) | CD69, CD69 (gene 969) | [3] | [4] | [5] | [6] | [8]
active: [7] 20 µM

CCN(CC)N=O
inactive: [1] | CD38, CD38 (gene 952) | CD40, CD40 (gene 958) | CD69, CD69 (gene 969) | [2] | [3] | [4] | [5] | [6] | [7] | [8]
active: [15] 6.21 µM

Cc1ccc(N=C=O)cc1N=C=O
inactive: [1] | CD38, CD38 (gene 952) | CD40, CD40 (gene 958) | CD69, CD69 (gene 969) | [2] | [3] | [4] | [5] | [6] | [8]
active: [7] 10.5 µM | [14] 8.65 µM
